# Laboratory results: ChEMBL document CHEMBL3988442, “University of Dundee, Small-Polar-MMV Screening Library” (2021)
# Hit rate of the full screen: of about 48,000 compounds, about 13,000 (27%) showed an effect of 50% or more. The list shows a part of the results.
# System: Wolbachia pipientis
# Assay: Anti-Wolbachia Cell-Based Screen
# Type: functional
# Parameters: scale not given: in the data most compounds retested in dose-response had high values
# Conditions: 5 µM
row,Compound,Percent Effect
1,O[C@H]1[C@H](NCCc2cnccn2)c2ccccc2C12CCNCC2,1.46%
2,CCC[C@@H]1CN(S(=O)(=O)c2ccc(C)c(F)c2)C[C@H]1N(C)C,-4.153%
3,Cc1nc(CN2CCCC(N(C)Cc3cscn3)C2)no1 (configuration not stated),2.968%
4,O=c1[nH]nc(-c2cccs2)c2sc(N3CCOCC3)nc12,-14.46%
5,COC(=O)CNC(=O)CSCc1nc(O)c2cc(C)sc2n1,28.1%
6,CCN(CC1CCOC1)S(=O)(=O)Cc1ccccc1Cl (configuration not stated),-1.168%
7,Cc1ncc(CO)c(CN2CCCC2c2nc3c(C)cccc3[nH]2)c1O (configuration not stated),7.788%
8,CCc1ccc(C(=O)N2CCCC3(CCCC(=O)N3C)C2)cc1 (configuration not stated),97.96%
9,CCCN(CCC)S(=O)(=O)NC(C)C(=O)N(C)C (configuration not stated),-7.467%
10,CC(=O)N1CCC2(CC1)COCCN2CCN(C)C.O=C(O)C(F)(F)F.O=C(O)C(F)(F)F,6.129%
11,CCn1cc(C(=O)NC2CCN(S(C)(=O)=O)CC2)c2ccccc21,-0.7206%
12,COc1cccc(NC(=O)CN(C(C)C)C2CC2)c1,1.237%
13,COC(=O)C(O)C1CCN(CCc2ccncc2)CC1 (configuration not stated),-5.946%
14,CNC(=O)c1cc2c(nc1NCC1CC1)CCN(c1ccncn1)CC2.O=C(O)C(F)(F)F,-1.556%
15,COCCN1CCC1c1cc(N)nc(C)n1 (configuration not stated),66.06%
16,O=C(NC[C@]12COC[C@H]1CN(CC1CCOCC1)C2)c1ccco1.O=C(O)C(F)(F)F,6.419%
17,CCOc1cc(/C=C/c2ncc(C(=O)NC)s2)ccc1OC,34.03%
18,CCn1cnnc1CNC(=O)N1CCC(Cc2cccnc2)CC1,3.678%
19,COc1ccc(OCCN(C)C(=O)c2ccc(OC)cc2O)cc1,93.52%
20,COc1cc(C#N)ccc1OC12CCCN(CC1)C2 (configuration not stated),107.4%
21,CCCC(O)CN1CC(C)(C)CN(C(=O)c2ccc(Cl)cc2)CC1=O (configuration not stated),78.76%
22,CCN(CC)S(=O)(=O)c1cccc(C(=O)N(C)Cc2ccsc2)c1,98.21%
23,CC(C)COC1CC2(CCN(C(=O)Cc3ccccn3)CC2)C1.O=C(O)C(F)(F)F,-2.519%
24,Cc1ccc(C(=O)N2CCN(Cc3nc(C(C)C)no3)CC2)c(=O)[nH]1,-11.93%
25,CCN1CCCC(C)(C(=O)NCCc2n[nH]c(=O)[nH]2)C1 (configuration not stated),34.99%
26,Clc1ccccc1C1(c2ccnc(-c3ncccn3)n2)CCNCC1,-1.363%

row,Compound,Percent Effect
1,COC(=O)CC1CN(Cc2c(Cl)ccc3cccnc23)CCO1 (configuration not stated),-2.588%
2,CN(C)C(=O)CCCS(=O)(=O)Cc1cc(Cl)c2c(c1)OCO2,133.3%
3,CC(C)CN1CC(c2nc(-c3cccc(F)c3)c[nH]2)CC1=O (configuration not stated),-7.334%
4,CC1CCCCN1C(=O)CCn1cnc2sccc2c1=O (configuration not stated),-3.502%
5,O=C(N[C@@H]1CN(Cc2ccc3[nH]ccc3c2)C[C@H]1O)c1cscn1,101.2%
6,O=C(NCC(O)c1ccc(F)cc1F)c1ccccc1F (configuration not stated),15.04%
7,CCOCCn1nc(C)cc1C(=O)N1CC[C@@](O)(COC)C(C)(C)C1,0.9121%
8,CC(=O)NCC(=O)N1CCn2cc(CN3CCCCC3)nc2C1.O=C(O)C(F)(F)F,-3.049%
9,COCCN1CC(C(=O)NCc2ccnc(-n3cccn3)c2)CC1=O (configuration not stated),-1.182%
10,CNC(=O)NCC(=O)Nc1ccccc1N1CCc2ccccc21,-5.269%
11,CC(C)CC(=O)N1CC(=O)c2sc(Nc3ccc(F)cc3F)nc2C1,102.3%
12,Cc1nc(N)cc(C2CCN2CCOc2ccccc2)n1 (configuration not stated),153.2%
13,CCN(c1ccc(C(=O)NCc2cc[nH]n2)cc1)C(C)C,-0.1162%
14,CCNc1cc2c(nn1)CCN(C(=O)c1c(C)noc1C)C2,134.6%
15,CNC(=O)Cc1noc(-c2cc3c(s2)CCCCCC3)n1,-5.82%
16,CN(C)S(=O)(=O)NCc1cccnc1Oc1ccccc1,-16.22%
17,O=C(O)C(F)(F)F.O=C(O)C(F)(F)F.O=C(O)C(F)(F)F.c1cc(CN2C[C@@H]3OCCN(CCN4CCCC4)[C@@H]3C2)cs1,-11.54%
18,CC(C)(C)c1cc(=O)[nH]c(-c2ccccc2CN2CCC[C@@H](O)C2)n1,-11.42%
19,c1cnnc(N2CCCC2CNCCc2cccs2)c1 (configuration not stated),5.045%
20,Cc1cc(CN2CCC(C3CCN(CCc4ccccc4)C3)CC2)[nH]n1 (configuration not stated),-6.326%
21,Cc1nn(C)c(Cl)c1C1CCCN1C(=O)c1cc(Cl)c[nH]1 (configuration not stated),15.12%
22,NC(=O)CN1CCC(c2cccc(Oc3ccccc3)n2)CC1,173%
23,Cc1nc(C)n(CC2CCCN(Cc3cccc(C#N)c3)C2)n1 (configuration not stated),-5.879%
24,COc1c(CNCc2ccc(Cn3ccnc3)cc2)c(C)nn1C,103%
25,CS(=O)(=O)NCC(=O)N1CCCC1c1noc(C2CC2)n1 (configuration not stated),-4.288%
26,CC(C)c1cc(C(=O)N(C)Cc2cccc3ncccc23)n(C)n1,-7.2%

row,Compound,Percent Effect
1,CCc1nc(C2CCCN2C(=O)c2ccc3c(c2)nnn3CC)no1 (configuration not stated),-4.092%
2,CN(CCc1ccncc1)C(=O)C1CSCN1C(=O)C(C)(C)C (configuration not stated),-12.64%
3,O=C(C(c1ccccc1)N1CCc2cncnc2C1)N1CCCCC1 (configuration not stated),-0.8294%
4,CCOC(=O)[C@]12CCCN(Cc3ccsc3)C[C@H]1CN(CCOC)C2.O=C(O)C(F)(F)F.O=C(O)C(F)(F)F,-11.63%
5,CC(C)(C)OC(=O)N1CCCN(c2nnc(C3CC3)s2)CC1,1.365%
6,Cc1cc(C)cc(N(C)S(=O)(=O)c2cc3c(c(C(=O)O)c2)OCCO3)c1,-3.92%
7,CN(C)C(=O)c1cccc(CN2CCOC(Cn3cncn3)C2)c1 (configuration not stated),102.1%
8,COc1ccc(Cl)cc1NCC(=O)NCCNc1cnccn1,7.849%
9,Cc1cnn(-c2cccc(N3CCN(c4cc(C)nc(C)n4)CC3)n2)c1,4.719%
10,CC(=O)NC1Cc2ccc(S(=O)(=O)NCCNc3ccccn3)cc2C1 (configuration not stated),74.28%
11,CCc1nc(CNc2cc(Cl)ccc2OCC2CCCO2)no1 (configuration not stated),-12.87%
12,CCN1CCN(c2ccc(C(=O)NC(C)C(=O)N(C)C)cc2)CC1 (configuration not stated),1.595%
13,Cc1ccc(N2CCC3(CCC(=O)N3)CC2)nn1,-16.01%
14,CN(Cc1cnn(C)c1)c1nccc(-c2cc(C(=O)O)ccn2)n1,109.1%
15,Cn1cccc1C(=O)NC1CCN(c2ccc(OC(F)(F)F)cc2)CC1,-13.65%
16,CC(C)NC(=O)c1ccc2c(c1)C(c1nc[nH]n1)CN2C (configuration not stated),-2.409%
17,CC(C)COC(=O)N1CC(=O)N(CCc2ccccc2)CC(O)C1 (configuration not stated),128.8%
18,CS(=O)(=O)NC[C@@H]1OC[C@H]2CN(C(=O)c3cnccn3)CC[C@H]21,-5.14%
19,CC(NC(=O)Nc1cccnc1N1CCCC1)c1ccccn1 (configuration not stated),9.094%
20,COC(=O)c1sccc1S(=O)(=O)NCCc1ccoc1,-8.727%
21,CCN(CCc1nccs1)C(=O)c1ncoc1C,-4.771%
22,Cc1cc(CN2CCN(c3ccc4nncn4n3)C(C)C2)no1 (configuration not stated),0.8559%
23,COc1cc(C(=O)NS(=O)(=O)c2cccc(C#N)c2)ccc1C,0.1033%
24,Cc1nccn1CCCC(=O)N1CCCN(c2cccnn2)CC1,66.22%
25,Cc1ccc2cc(CN(C)Cc3ccncn3)c(=O)[nH]c2c1,-11.97%
26,COc1ccc(NC(=O)CNc2cccc3c2CCCC3)c(OC)c1,-2.331%

row,Compound,Percent Effect
1,CCCc1cc(N2CCC(NCC3(O)CCCCC3)CC2)nc(C)n1,-11.13%
2,CCS(=O)(=O)N1CCC(c2nnc(CN3CCOCC3)n2C)CC1,4.44%
3,Cc1nc(C)c(CN2CCOC[C@H](Oc3cnccn3)C2)s1,-6.668%
4,COC1CCCN(C2CCN(c3cccc(-c4csc(C)n4)c3)CC2)C1 (configuration not stated),10.88%
5,COc1ccc(CN(Cc2c[nH]cn2)CC2CCCO2)c(OC)c1.O=C(O)CC(O)(CC(=O)O)C(=O)O (configuration not stated),99.96%
6,Cc1c(Cl)c(C(=O)N2C[C@@H](C(=O)O)[C@H](c3cccnc3)C2)nn1C,7.348%
7,Cc1cc(C)cc(S(=O)(=O)NCC2CNCCOC2)c1 (configuration not stated),5.985%
8,Cc1c(NC(C)C(C)C)cccc1C(=O)NCc1nnc(C)n1C (configuration not stated),0.4576%
9,CCc1cc(=O)[nH]c(SCc2ccccn2)n1,161.3%
10,Cn1nc(CN2CCCC2)c2c1CN(C(=O)c1ccc[nH]1)CC2,-10.94%
11,O=C(CCc1ccc(Cl)s1)N1CCC(N2CCNC2=O)CC1,39.9%
12,CC(Cn1cc(Cl)cn1)C(=O)Nc1ccc(CN2CCCCCC2)cc1 (configuration not stated),106.4%
13,Cc1nc(CN2C[C@@H]3CN(C(=O)c4cnccn4)C[C@@H]3C2)cs1.O=C(O)C(F)(F)F,0.3524%
14,O=C(O)C(F)(F)F.O=C(O)C(F)(F)F.c1cncc(CN2CCCn3nnc(COCC4CC4)c3C2)c1,-24.42%
15,CN(C(=O)Cc1ccc2c(c1)OCCO2)C1CCCCC1,-4.303%
16,CCN(CC)C(CNC(=O)c1ccc(S(C)(=O)=O)cc1)c1ccco1 (configuration not stated),12.65%
17,CNc1ncccc1CN1CCN(C)CC(C(N)=O)C1 (configuration not stated),105.8%
18,CCOc1ccc(Cl)c(C(=O)N2CCN(CC(O)CC)CC2)n1 (configuration not stated),92.51%
19,CC(C)N1CCC(CC(=O)NC(C(=O)O)c2cc(F)ccc2F)CC1 (configuration not stated),9.298%
20,CO[C@H]1CN(C(=O)c2cccc(C)n2)CC[C@@]12CCCO2,114.9%
21,CC(Nc1ccc(N2C(=O)CCCC2=O)cc1)c1ccc(C#N)cc1 (configuration not stated),-5.853%
22,c1cncc(-c2nnc([C@H]3CCN(CC4CCCCC4)C3)o2)c1,11.75%
23,Fc1ccc(-c2nnc(CN3CCCC3Cn3cccn3)o2)cc1 (configuration not stated),88.78%
24,O=C(O)C(F)(F)F.O=C(O)[C@]12CCCN(Cc3ccoc3)C[C@H]1CN(c1ncccn1)C2,0.4182%
